Results from PubChem BioAssay (NCI).
Compounds without any hit were thinned out: in the full panel of roughly 83,000, 20% have a hit.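 Note: values are percent growth. 100 is the growth of untreated cells, values between 100 and 0 indicate rising inhibition; between -100 and 0 indicates cell death.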 Values without a mark were called inactive. The source made the active and inactive calls. Rule for the calls: active = growth percent below 10; inactive = the rest.

Key:
Test in all cases: NCI-60 one-dose screen, 48 h (100 = growth as untreated, 0 = no growth, -100 = all killed)
[1] = system: DU-145 prostate; details: 10 µM unless noted
[2] = system: K-562 leukemia; details: 10 µM unless noted
[3] = system: MALME-3M melanoma; details: 10 µM unless noted
[4] = system: MDA-MB-231 breast; details: 10 µM unless noted
[5] = system: RXF 393 renal; details: 10 µM unless noted
[6] = system: SF-268 CNS; details: 10 µM unless noted
[7] = system: SF-295 CNS; details: 10 µM unless noted
[8] = system: SF-539 CNS; details: 10 µM unless noted
[9] = system: UACC-257 melanoma; details: 10 µM
[10] = system: M14 melanoma; details: 10 µM unless noted
[11] = system: HCT-15 colon; details: 10 µM unless noted
[12] = system: HT29 colon; details: 10 µM unless noted
[13] = system: SNB-75 CNS; details: 10 µM unless noted
[14] = system: SNB-19 CNS; details: 10 µM unless noted
[15] = system: U251 CNS; details: 10 µM unless noted
[16] = system: PC-3 prostate; details: 10 µM unless noted
[17] = system: SK-MEL-5 melanoma; details: 10 µM unless noted
[18] = system: LOX IMVI melanoma; details: 10 µM unless noted
[19] = system: SK-MEL-28 melanoma; details: 10 µM unless noted
[20] = system: UACC-62 melanoma; details: 10 µM unless noted

Row | SMILES | growth [1] | growth [2] | growth [3] | growth [4] | growth [5] | growth [6] | growth [7] | growth [8] | growth [9] | growth [10] | growth [11] | growth [12] | growth [13] | growth [14] | growth [15] | growth [16] | growth [17] | growth [18] | growth [19] | growth [20]
1 | Cc1cn(-c2cc(NC(=O)c3cncc(C#Cc4cnc5ccc(OCCCS(C)(=O)=O)nn45)c3)cc(C(F)(F)F)c2)cn1 | 12.6% | 11% | 11.7% | 14.4% | -74.5% (active) | -5.33% (active) | 54.6% | 6.3% (active) | 64.4% | 18% | 37.8% | 16.1% | 13.6% | 18.8% | 26.8% | 52.8% | 2.76% (active) | 9.26% (active) | 31.5% | –
2 | C(=C(\C1=NCCN1)n1cnc2ccccc21)/c1ccc2ccccc2c1 | 68.7% | 25.4% | 79.2% | 62.5% | -14.1% (active) | 81.8% | 77.7% | 82% | 82.3% | 61.7% | 61.1% | 91.7% | 72.9% | 81.3% | 87.3% | – | 63% | 71.5% | 79.4% | 77.2%
3 | O=C1c2c(c3c4cc(Br)ccc4[nH]c3c3ccc4ccccc4c23)C(=O)N1CCN1CCNCC1 | 72.1% | -25.7% (active) | 80.5% | 84.1% | 82.8% | 72.7% | 73.6% | 87.1% | 98.3% | 87.6% | -87.3% (active) | 8.96% (active) | 85% | 77.3% | -47.3% (active) | 67.2% | 91.4% | – | 95.9% | 78.8%
4 | Cc1cc(-c2ccc3nc(N)sc3c2)nc2ccc3[nH]ncc3c12 | 48.1% | 21.1% | 33.4% | 46.2% | 47% | 49.5% | 29.2% | 20.9% | 46.4% | 19.7% | 33.9% | 21.1% | -12.7% (active) | 39.8% | 29.3% | 62.5% | 26.3% | 43.8% | 38.4% | –
5 | O=C(NCCCCCCNC(=O)c1c2c(nc3ccccc13)-c1cccnc1SC2)c1c2c(nc3ccccc13)-c1cccnc1SC2 | 104% | 73.4% | -16.5% (active) | 59.3% | 73.4% | 77.7% | 94.7% | 86.8% | 17.1% | 30.8% | 74.8% | 53.7% | 62.9% | 66.5% | 77.6% | 81% | 84.3% | 78.6% | 27.7% | –
6 | Cc1ccc(NC(=O)N[C@@H](Cc2cc(F)cc(F)c2)C(=O)NC2C(=O)N3CCC[C@H]3C(=O)N3CCCC[C@H]3C(=O)N[C@@H](C)C(=O)N3C[C@H](C)C[C@H]3C(=O)O[C@H]2C)c(F)c1 (stereo not given in full) | 25.7% | 20.2% | 44.3% | 34.6% | -7.39% (active) | 34.9% | 9.62% (active) | 39.2% | 16.9% | 23% | 14.1% | 26.5% | 34.7% | 26.3% | 28.3% | 15% | 2.32% (active) | 25.3% | 44.1% | –
7 | C#CCOc1ccc(C(Nc2ccc(OC)cc2)c2nnnn2C2CCCCC2)cc1 (stereo not given) | 109% | 94.4% | 98.5% | 86.6% | 114% | 102% | 100% | 104% | 102% | 97.2% | 97.1% | 101% | 92.6% | 93.3% | 89.9% | 93.8% | 100% | 89.2% | 109% | –
8 | C/C(=C(/c1ccc(O)cc1)c1ccc(OCCN(C)C)cc1)c1ccc(Cl)cc1 | 65.2% | 0.0711% (active) | -47.9% (active) | 31.1% | 30.3% | 61.8% | 80.9% | -18.4% (active) | -66.6% (active) | -70.7% (active) | -26.8% (active) | -51.3% (active) | 63.8% | 59.7% | 35.3% | 52.1% | 42.9% | -22.2% (active) | -74.1% (active) | –
9 | COc1cc([C@H]2OC[C@H]3[C@@H]2CO[C@@H]3c2ccc(O)c(OC)c2)ccc1O | 94.8% | 99.4% | 106% | 65.2% | 76.2% | 91.1% | 108% | 91.1% | 113% | 102% | 88.4% | 92.8% | 87.9% | 104% | 97% | – | 57.3% | 9.99% (active) | – | 91%
10 | C#C[C@]1(O)CC[C@H]2[C@@H]3CC=C4c5sc(C6CC6)nc5CC[C@]4(C)[C@H]3CC[C@@]21C | 92.3% | 35.3% | 107% | 91.3% | 5.22% (active) | 86.5% | 43.7% | 66.4% | 78.9% | 77.9% | 50.4% | 70.2% | 94.8% | 90% | 66.3% | 67.2% | 93.5% | 62.6% | 69.3% | –
11 | CC(c1ccccc1)N1C(=O)/C(=C/c2csc(C#N)n2)SC1=S (stereo not given) | 87.7% | 40.8% | 82.4% | 90.1% | 90.1% | 101% | 103% | 93.4% | 81.7% | 78.4% | 76.1% | 106% | 85.4% | 93.7% | 94.1% | – | 96.9% | 39.8% | 93.5% | 85.4%
12 | O=S(=O)(Nc1ccc(I)c(Cl)c1)c1ccc(-c2cnc(C3CC3)o2)cc1 | 19.5% | 9.83% (active) | 49.4% | 44.8% | 2.46% (active) | 59.4% | 12.2% | 10.9% | 69.9% | 20.9% | 27.8% | 8.12% (active) | -13% (active) | 42.7% | 31% | – | 16.8% | 36.1% | 59.7% | 31.2%
13 | O=C1Nc2ccc(Br)cc2/C1=N\c1nnc(-c2ccc(Cl)cc2)o1 | 73.3% | 16.9% | 34.1% | 75.2% | 87.9% | 75.2% | 75.1% | 64.5% | 91.6% | 51.2% | 24.2% | 32.5% | 46.8% | 72% | 60.5% | 80.1% | 77.2% | – | 70.8% | 60.1%
14 | C#C[C@]1(O)CC[C@H]2[C@@H]3CC=C4c5sc(-c6ccccn6)nc5CC[C@]4(C)[C@H]3CC[C@@]21C | 90.2% | 31.9% | 81.9% | 78.6% | -34.4% (active) | 82.4% | -37.3% (active) | 30.9% | 70.5% | 74.8% | 68.9% | 68.2% | 37.4% | 72.4% | 51.1% | 51.9% | 91% | 62.9% | 44.3% | –
